# SMN2 splice up: increases expression of the SMN2 splice variant; HEK293 SMN2-luciferase splicing reporter, luminescence, 30-36 h; Potency, µM (series often up to 46.1 µM), for inactives: top-dose activity change, positive = activation, actives largely listed as activators; actives 2.8% (n = 210,000); note: % of control where 0% means no effect; nearly all actives have a fitted effect of over 55% in size
#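 HEK293 cells carry an SMN2 […]–luciferase reporter in which exon 7 inclusion puts luciferase in frame. Cells were plated 10-12 h before compound addition, then incubated 30-36 h at 37C. ONE-Glo luminescence was read; sodium butyrate at 4.5 mM final served as control.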
# ELG1 genotoxic: induces genotoxicity in HEK293T cells with luciferase-tagged ELG1 | actives 1.3% (n = 330,000) | HEK293T ELG1-luciferase reporter, luminescence, 16 h | Potency, µM (titrated, usually from 46 µM), for inactives: top-dose activity change, positive = activation, actives largely listed as activators; note: % of control where 0% means no effect; nearly all actives have a fitted effect of over 60% in size
#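 After overnight (16 hr) compound treatment at 37 °C, ELG1-luciferase HEK293T cells were lysed with ONE-Glo; luminescence quantified 30 min later at room temperature.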
# FLuc counter: counter-screen for miR-21 project: firefly luciferase inhibitors or activators | purified FLuc, Km substrates, luminescence inhibition | Potency, µM (series often up to 57.5 µM), for the others: at the highest dose activity change, negative = inhibition, most hits filed as inhibitors | actives 6.9% (n = 360,000) | AID 588342;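 note: plate controls were vehicle for no effect and reference inhibitor for full effect; nearly all actives have a fitted effect of over 55% in size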
# Target sequence (P08659 whole entry, looked up): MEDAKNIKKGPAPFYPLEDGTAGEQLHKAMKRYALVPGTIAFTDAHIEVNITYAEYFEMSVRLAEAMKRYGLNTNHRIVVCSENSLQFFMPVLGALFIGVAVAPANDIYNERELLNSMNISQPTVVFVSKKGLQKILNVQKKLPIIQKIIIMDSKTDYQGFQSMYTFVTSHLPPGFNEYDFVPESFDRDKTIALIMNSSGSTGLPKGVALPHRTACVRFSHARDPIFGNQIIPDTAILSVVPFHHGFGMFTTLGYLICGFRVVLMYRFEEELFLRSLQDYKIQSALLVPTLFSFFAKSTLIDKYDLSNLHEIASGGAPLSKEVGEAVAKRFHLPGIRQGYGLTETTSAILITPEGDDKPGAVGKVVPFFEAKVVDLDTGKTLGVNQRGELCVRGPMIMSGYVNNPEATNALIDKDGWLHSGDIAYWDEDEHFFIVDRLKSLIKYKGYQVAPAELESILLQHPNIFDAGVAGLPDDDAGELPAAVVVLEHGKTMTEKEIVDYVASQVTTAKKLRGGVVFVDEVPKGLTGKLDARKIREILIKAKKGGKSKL
#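 Purified P. pyralis luciferase, 10 nM final, with Km-level 10 uM D-luciferin and 10 uM ATP in 50 mM Tris acetate pH 7.5, 10 mM Mg acetate, 0.01% Tween-20, 0.05% BSA; 6-point qHTS titration about 60 µM downward; luminescence read.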
# NPC1 prom act: activators of NPC1 promoter; Huh7 NPC1 promoter luciferase reporter, 24 h; AID 485313; actives 2.4% (n = 320,000); Potency, µM (doses to about 9.22 µM), for the others: top-dose activation, usual class: activators; note: % of control where 0% means no effect; nearly all actives have a fitted effect of over 60% in size
#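 Readout is luciferase luminescence, reflecting NPC1 promoter activation in stably transfected Huh7 cells after 24 h compound exposure at 37 °C in reduced-serum medium with 10% FBS.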
# KinaseGlo FLuc: blocks Kinase-Glo luciferase, a counter-screen artifact; Q27757; Kinase-Glo luciferase, ATP luminescence, 8 min; Potency, µM (titrated, usually from 38.3 µM), without a hit: at the top dose activity change, negative = inhibition, hits mostly inhibitors; actives 0.28% (n = 200,000); AID 1379; note: % is set by controls: 0 for no effect and ±100 for the full control effect; nearly all actives have a fitted effect of over 60% in size
#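 Compounds were added to a substrate mix at pH 7.2 (50 mM imidazole, 10 uM ATP, within the enzyme's linear range), followed by Kinase-Glo detection reagent; luminescence was measured after 8 minutes at ambient temperature.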
# Rab9 prom act: activators of Rab9 promoter. Huh7 Rab9 promoter-luciferase reporter, luminescence, 24 h. Potency, µM (doses to about 9.22 µM), for inactives: top-dose activation, negative = inhibition, most hits filed as activators. actives 2.8% (n = 320,000); note: % of control where 0% means no effect; nearly all actives have a fitted effect of over 60% in size
#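 Luciferase signal after 10 min detection reagent at ambient indicates Rab9 promoter upregulation; stably transfected Huh7 cells were treated 24 h with compound in DMSO at 37 °C, 5% CO2.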
# * = called active by the depositor; ? = inconclusive; . = not tested or not shown; ! = not active in a repeat; [ ] = remark or other dose. In the library only some 7.5% were active in any assay of this set; here they are far more common. Calls come from the whole dose curve; as a rule, active = well fitted curve in the direction sought with a large enough effect; inconclusive = small, poorly fitted or top-dose-only effect, or another doubt; inactive = no such curve, though single readings can be large; an effect the other way counts as inactive or inconclusive. Potency is the fitted concentration of half-maximal effect.
SMILES,SMN2 splice up,ELG1 genotoxic,FLuc counter,NPC1 prom act,KinaseGlo FLuc,Rab9 prom act
CC(C)(C)CC(=O)Nc1ccc(Nc2ccccc2)cc1,-6%,11%,12µM*,28%,-4%,3.2µM*
Cc1ccc(NC(=O)Cn2nc(-c3ccco3)ccc2=O)cc1Cl,.,-1%,-3%,1%,.,0%
O=C(Nc1ccc(Cl)cc1)/C(=C/c1cccc(O)c1)c1nc2ccccc2s1,-105%,-17%,?,-9%,4%,-15%
O=c1c(-c2ccc(F)cc2)coc2c3c(ccc12)OCCO3,?,2.6µM*,?,3.5µM*,-4%,1.3µM*
CSc1ccc(C(=O)/C=C/c2ccc(N)cc2)cc1,14µM*,13µM*,0.76µM*,?,-25%,3.2µM*
COc1ccc(S(=O)(=O)N2Cc3ccccc3CC2C(=O)Nc2nccs2)cc1OC (stereo unspecified),13µM*,5.8µM*,?,12%,3%,16%
O=C(Nc1ccc(-c2nnn(CC(=O)N3CCN(C(=O)c4ccco4)CC3)n2)cc1)c1ccccc1F,-5%,-6%,11µM*,16%,1%,24%
Cn1c(=NC(=O)c2ccco2)sc2ccccc21,4.5µM*,4.1µM*,2.7µM*,?,?,?
CCC1CN(C(=O)N2CCC(C(=O)N3CCN(c4cc(C)ccc4C)CC3)CC2)c2ccccc2O1 (stereo unspecified),.,.,1.9µM*,.,.,.
O=c1c2ccccc2nc(-c2ccco2)n1CCc1ccc(O)cc1,.,-15%,-15%,-5%,.,6%
CCOC(=O)c1nn(-c2ccc3c(c2)CCN3C(C)=O)cc1O,10µM*,1.6µM*,3.8µM*,1.6µM*,-11%,2.2µM*
COc1ccccc1-c1c(C)nn2c(N)c(-c3ccc(Cl)cc3)cnc12,.,0%,?,1%,.,10%
C/C(=N\NC(=O)c1ccco1)c1ccc(-c2ccccc2)cc1,.,9.2µM*,2.4µM*,3.2µM*,.,3.5µM*
O=C(CSc1n[nH]c(-c2ccncc2)n1)NC1CCS(=O)(=O)C1 (stereo unspecified),7%,-9%,-4%,7%,-4%,-5%
Cc1cc(C)c(-c2csc(NC(=O)C3=NN(c4ccccc4)C(=O)CC3)n2)c(C)c1,.,0%,1%,-11%,.,-17%
N#C/C(=C\c1ccc(OCc2cccc(C(=O)O)c2)cc1)C(=O)NCc1ccco1,.,?,30µM*,0.35µM*,.,0.1µM*
Cc1ccc(OCC(=O)O/N=C(\N)c2ccccn2)cc1C,.,8.2µM*,12µM*,2.2µM*,.,?
CCc1ccc(C(=O)COC(=O)CNC(=O)CNS(=O)(=O)c2ccccc2)cc1,.,1%,19µM*,1%,.,3%
Cc1cc(NC(=O)CSc2cn(CC(=O)N(C(C)C)C(C)C)c3ccccc23)no1,.,-5%[9.26 µM],0%,-1%,.,1%
CCOC(=O)c1nnc(-c2ccc(C)cc2)nc1N1CCSCC1,4%,10%,13µM*,1%,-5%,10%
CN1CCSc2ccc(C(=O)Nc3ccc(Cl)cc3)cc21,.,?,?,2.8µM*,.,3.5µM*
Cc1csc2nc(-c3cccc(NC(=O)c4ccccc4Cl)c3)cn12,.,.,12µM*,.,.,.
O=[N+]([O-])c1cccc(Oc2cnccn2)c1,.,4%,-2%,-3%,.,-1%
CC(C)C(=O)Nc1ccc2c(c1)Cc1cc(NC(=O)C(C)C)ccc1-2,.,2%,-4%,-3%,.,18%
Cc1ccc(CNc2ccc(-c3nc(C(C)C)no3)cc2[N+](=O)[O-])cc1,.,.,-1%,.,.,.
SMILES,SMN2 splice up,ELG1 genotoxic,FLuc counter,NPC1 prom act,KinaseGlo FLuc,Rab9 prom act
COc1ccc(NC(=O)c2cc(F)c(F)cc2Cl)cc1Cl,.,?,13µM*,?,.,?
COc1ccccc1-c1cc(C(=O)NCc2ccc(Cl)cc2)no1,-8%,4%,?,-3%,-4%,5%
CCOc1cc(/C=N/NC(=O)C2CC2)ccc1OC(C)C,.,-5%,2%,-1%,.,-5%
Cc1cccc(-c2cc(C(=O)NCCCn3ccnc3)c3ccccc3n2)c1,-12%,2%,15µM*,-1%,-7%,-3%
CCCCN(c1ccccc1)S(=O)(=O)c1cc2c3c(c1)C(C)C(=O)N3CCC2 (stereo unspecified),.,.,1%,.,.,.
Cc1ccc(-c2nnc(-c3cccc(NC(=O)c4cccs4)c3)o2)cc1,-14%,-6%,2.7µM*,29%,2%,2%
Cc1ccc(NC(=O)c2ccc(-c3ccccc3)s2)cc1,5%,.,-15%,.,.,.
NNCCc1ccccc1,4%,16%,?,15%,0%,14µM*!
CC(C)c1ccc(NC(=O)C2CCCN(S(=O)(=O)c3cccc4nsnc34)C2)cc1 (stereo unspecified),1%,.,-2%,.,.,.
COc1ccc(-c2nc3nc(C)cc(N4CCN(c5cccc(C(F)(F)F)c5)CC4)n3n2)cc1,-2%,.,-9%,.,.,.
O=C(NC1CCN(C(=O)Nc2ccccc2Cl)CC1)c1cccc(F)c1,.,-1%,-2%,-5%,.,-3%
Cc1ccc(C(=O)NCCOc2cccc(C)c2)cc1,26%,?,24µM*,29%,1%,27%
Cc1ccc(C(=O)/C=C\Nc2ccc(C)c(C)c2)cc1,11µM*,?,2.1µM*,2µM*,-4%,1.6µM*
CCOc1cc(-c2nc3ccccc3s2)ccc1O,.,?,15µM*,?,.,15%
Cc1cc(C)n2nc(N)c(N=Nc3ccc(Cl)cc3)c2n1,-17%,-1%,-5%,7%,-7%,-1%
Cc1ccc2c(c1)c1ncnc(N3CCN(c4ccccc4)CC3)c1n2C,5%,-2%,-15%,-1%,0%,-9%
CC(=O)Nc1cccc(Cn2cccn2)c1,8%,13%,1%,0%,-2%,-6%
COCCCNc1oc(/C=C/c2ccccc2)nc1C#N,.,2.9µM*,3.4µM*,3.5µM*,.,1.1µM*
COc1ccc(/C=N\n2nnc3ccccc32)cc1,0.79µM*,?,0.19µM*,0.32µM*,-28%,0.22µM*
CC(C)(C)OC(=O)N1CCC(c2c(C(=O)NC3CCCCC3)cnn2-c2cccc(Cl)c2)CC1,.,.,-2%,.,.,.
Cc1ccc(NC(=O)c2ccccc2F)nc1,7.9µM*,1.8µM*,4.8µM*,1.1µM*,?,0.71µM*
Clc1ccc(-c2cc(CSc3cccc(Cl)c3)on2)cc1,-18%,10%,?,1%,-2%,-3%
N#C/C(=N\Nc1ccc(Cl)cc1)C(N)=S,.,-16%,19µM*,-11%,.,-14%
CCN(c1ccc(C)cc1)S(=O)(=O)c1nnc(NC(=O)c2cccs2)s1,.,.,13µM*,.,.,.
COc1cc(/C=N/NC(=O)c2ccc3nc[nH]c3c2)cc(OC)c1OC,.,-4%,12µM*,-10%,.,-7%

# Screens (PubChem BioAssay)
